Source: PubChem BioAssay AID651871 (Sanford-Burnham Center for Chemical Genomics, 2012)
Where “and” joins values, the source holds several entries; their conditions need not be identical. Identical values can stand only once.

Test system: H9c2
Assay: cardiomyocyte survival under oxidative or metabolic stress – cell-based, panel, H9c2 and HL-1, ATP luminescence, set 2, SAR follow-up (AID 651871);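 further: cells exposed to stressor for 2 h before ATP readout; reference of the scale not given here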
Conditions: H9c2/HL-1 cardiomyocytes, H2O2 oxidative stress; with H2O2, run 4, at 79 µM (top of the series)

| Structure (SMILES) | activity (protection/inhibition) |
| --- | --- |
| COc1ccc2nc(-c3cc(OC)c(OC)c(OC)c3)cc(C(=O)NCC(=O)Nc3ccc(C(C)=O)cc3)c2c1 | 86.1% and 56.6% |
| COc1cc(-c2cc(C(=O)Nc3cccc(C(=O)NCc4ccccc4)c3)c3ccccc3n2)cc(OC)c1OC | 87.2% |
| COc1ccc2c(c1OC)C(=O)N1c3ccccc3C(=O)N(Cc3cccc(Cl)c3Cl)C21 (centres undefined) | 52.4% and 40.9% |
| CCOC(=O)c1cccc(NC(=O)CNC(=O)c2cc(-c3cc(OC)c(OC)c(OC)c3)nc3ccccc23)c1 | 115% |
